Measurements reported in the supplement of paper PMC11732987, “Enantioselective OTUD7B fragment discovery through chemoproteomics screening and high-throughput optimisation” (Communications Chemistry, 2025).

compound: ClCC(=O)NC1(CCCC1)C#N; experiment: log2 ratio of Biotin-Ahx-Ub-VS probe labelling (compound/DMSO); higher = less target engagement, active = hit call of the paper (q ≤ 0.05, log2 ratio ≤ -1); details: compound concentration: 50uM; treatment time: 3 h
Method: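 Round 2 competitive ABPP in HEK293T lysate. Compounds were tested at 50 and 200 µM for 3 h, followed by Biotin-Ahx-Ub-VS enrichment and diaPASEF LC-MS/MS. Values are the average log2 ratio (compound/DMSO) from an unpaired t-test (n=3 treated, n=26 DMSO).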

UniProt Q5VVQ6, sequence (Q5VVQ6 whole entry): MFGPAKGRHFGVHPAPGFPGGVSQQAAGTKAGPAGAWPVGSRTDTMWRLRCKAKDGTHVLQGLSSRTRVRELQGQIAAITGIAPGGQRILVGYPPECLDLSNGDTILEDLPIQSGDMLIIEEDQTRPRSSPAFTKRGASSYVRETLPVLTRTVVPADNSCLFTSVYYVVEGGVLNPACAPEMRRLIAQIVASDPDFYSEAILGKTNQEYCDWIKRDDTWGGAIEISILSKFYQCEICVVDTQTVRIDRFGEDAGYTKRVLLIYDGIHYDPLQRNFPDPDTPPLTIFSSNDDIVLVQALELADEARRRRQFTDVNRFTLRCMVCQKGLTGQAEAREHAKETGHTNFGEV
UniProt Q9P275, sequence (Q9P275 whole entry): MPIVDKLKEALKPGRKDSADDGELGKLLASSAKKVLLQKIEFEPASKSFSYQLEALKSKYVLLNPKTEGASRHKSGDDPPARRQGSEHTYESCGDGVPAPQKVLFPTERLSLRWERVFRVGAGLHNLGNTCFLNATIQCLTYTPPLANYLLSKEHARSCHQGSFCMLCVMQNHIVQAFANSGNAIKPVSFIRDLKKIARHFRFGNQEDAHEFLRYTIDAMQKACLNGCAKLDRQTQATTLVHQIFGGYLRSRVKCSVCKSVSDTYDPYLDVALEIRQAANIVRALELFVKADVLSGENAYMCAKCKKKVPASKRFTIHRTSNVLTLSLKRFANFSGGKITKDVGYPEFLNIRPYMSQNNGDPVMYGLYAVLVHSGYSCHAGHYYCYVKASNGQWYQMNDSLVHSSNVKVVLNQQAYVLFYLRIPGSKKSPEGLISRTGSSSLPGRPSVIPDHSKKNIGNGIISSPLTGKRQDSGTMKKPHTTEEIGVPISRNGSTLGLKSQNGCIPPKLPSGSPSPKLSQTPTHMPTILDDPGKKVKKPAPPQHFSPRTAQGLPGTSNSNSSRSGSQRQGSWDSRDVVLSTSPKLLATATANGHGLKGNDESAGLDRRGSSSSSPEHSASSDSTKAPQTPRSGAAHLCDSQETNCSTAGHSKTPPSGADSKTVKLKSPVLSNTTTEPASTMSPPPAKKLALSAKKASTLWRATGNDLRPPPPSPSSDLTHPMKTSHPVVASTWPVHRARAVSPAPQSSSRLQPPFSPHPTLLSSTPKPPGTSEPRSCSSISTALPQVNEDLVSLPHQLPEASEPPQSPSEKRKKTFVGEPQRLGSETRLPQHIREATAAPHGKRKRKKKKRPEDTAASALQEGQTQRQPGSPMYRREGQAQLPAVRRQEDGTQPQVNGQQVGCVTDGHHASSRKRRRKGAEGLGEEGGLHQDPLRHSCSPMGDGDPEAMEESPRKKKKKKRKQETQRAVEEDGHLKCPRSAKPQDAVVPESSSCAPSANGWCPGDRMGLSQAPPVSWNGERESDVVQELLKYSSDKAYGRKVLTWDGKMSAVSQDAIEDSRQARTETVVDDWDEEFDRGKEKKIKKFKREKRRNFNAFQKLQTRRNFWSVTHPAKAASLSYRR
UniProt O94966, sequence (O94966 whole entry): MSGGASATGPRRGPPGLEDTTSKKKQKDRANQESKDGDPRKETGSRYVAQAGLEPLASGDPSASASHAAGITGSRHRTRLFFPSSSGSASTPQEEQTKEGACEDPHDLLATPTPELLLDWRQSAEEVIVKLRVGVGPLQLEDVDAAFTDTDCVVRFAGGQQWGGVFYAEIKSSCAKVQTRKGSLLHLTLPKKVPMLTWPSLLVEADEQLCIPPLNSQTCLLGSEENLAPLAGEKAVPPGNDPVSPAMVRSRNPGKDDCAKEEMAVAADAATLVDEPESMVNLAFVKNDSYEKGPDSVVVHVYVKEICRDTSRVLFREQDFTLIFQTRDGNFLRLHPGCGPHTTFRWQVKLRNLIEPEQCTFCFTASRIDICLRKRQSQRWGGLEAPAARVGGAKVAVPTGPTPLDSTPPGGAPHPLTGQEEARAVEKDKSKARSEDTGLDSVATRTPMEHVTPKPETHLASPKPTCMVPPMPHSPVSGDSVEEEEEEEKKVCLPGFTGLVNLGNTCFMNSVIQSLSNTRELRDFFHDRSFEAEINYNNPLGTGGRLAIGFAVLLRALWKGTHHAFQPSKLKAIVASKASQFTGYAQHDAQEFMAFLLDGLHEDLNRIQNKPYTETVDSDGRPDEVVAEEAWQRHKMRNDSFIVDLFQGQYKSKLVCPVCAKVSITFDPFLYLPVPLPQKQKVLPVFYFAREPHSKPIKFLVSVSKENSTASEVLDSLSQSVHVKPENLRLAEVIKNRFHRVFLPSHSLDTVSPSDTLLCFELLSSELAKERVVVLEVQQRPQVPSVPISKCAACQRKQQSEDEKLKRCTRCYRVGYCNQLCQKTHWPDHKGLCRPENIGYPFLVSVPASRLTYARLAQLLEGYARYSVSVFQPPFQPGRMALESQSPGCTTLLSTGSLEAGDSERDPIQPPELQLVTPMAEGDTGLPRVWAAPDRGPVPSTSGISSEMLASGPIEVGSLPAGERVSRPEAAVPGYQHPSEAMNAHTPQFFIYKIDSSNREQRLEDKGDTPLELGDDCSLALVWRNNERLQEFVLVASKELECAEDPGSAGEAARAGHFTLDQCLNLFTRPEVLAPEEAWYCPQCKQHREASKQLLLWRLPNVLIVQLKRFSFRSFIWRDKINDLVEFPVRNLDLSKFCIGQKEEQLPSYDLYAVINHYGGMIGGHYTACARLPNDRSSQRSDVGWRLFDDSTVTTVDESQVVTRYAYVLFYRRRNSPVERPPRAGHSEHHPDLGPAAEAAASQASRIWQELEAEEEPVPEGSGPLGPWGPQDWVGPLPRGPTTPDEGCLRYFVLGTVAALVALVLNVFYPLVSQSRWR
UniProt Q9UPT9, sequence (Q9UPT9 whole entry): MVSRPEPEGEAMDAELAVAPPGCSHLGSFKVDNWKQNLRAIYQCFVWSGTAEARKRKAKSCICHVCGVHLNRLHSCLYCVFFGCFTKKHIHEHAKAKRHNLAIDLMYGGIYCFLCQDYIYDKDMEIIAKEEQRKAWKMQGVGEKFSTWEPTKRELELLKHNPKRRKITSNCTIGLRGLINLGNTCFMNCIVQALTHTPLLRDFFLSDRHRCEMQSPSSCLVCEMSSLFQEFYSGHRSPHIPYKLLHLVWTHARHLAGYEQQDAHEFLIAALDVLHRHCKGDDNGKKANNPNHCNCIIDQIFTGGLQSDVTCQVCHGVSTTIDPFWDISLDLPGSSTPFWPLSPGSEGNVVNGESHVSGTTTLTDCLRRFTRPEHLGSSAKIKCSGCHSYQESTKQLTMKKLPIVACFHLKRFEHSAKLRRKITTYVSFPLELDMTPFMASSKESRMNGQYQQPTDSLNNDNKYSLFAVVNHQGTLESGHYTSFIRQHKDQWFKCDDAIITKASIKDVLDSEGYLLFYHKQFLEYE
UniProt P51665, sequence (P51665 whole entry): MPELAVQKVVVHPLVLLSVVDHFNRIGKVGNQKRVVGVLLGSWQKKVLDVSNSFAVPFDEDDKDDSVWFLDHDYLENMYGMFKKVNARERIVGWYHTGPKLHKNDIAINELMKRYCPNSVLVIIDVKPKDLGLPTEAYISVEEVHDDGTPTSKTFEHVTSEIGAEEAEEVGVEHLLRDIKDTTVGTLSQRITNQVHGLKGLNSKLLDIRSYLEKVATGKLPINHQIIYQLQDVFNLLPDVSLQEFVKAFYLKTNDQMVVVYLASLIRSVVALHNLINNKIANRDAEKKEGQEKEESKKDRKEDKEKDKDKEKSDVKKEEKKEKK
UniProt P45974, sequence (P45974 whole entry): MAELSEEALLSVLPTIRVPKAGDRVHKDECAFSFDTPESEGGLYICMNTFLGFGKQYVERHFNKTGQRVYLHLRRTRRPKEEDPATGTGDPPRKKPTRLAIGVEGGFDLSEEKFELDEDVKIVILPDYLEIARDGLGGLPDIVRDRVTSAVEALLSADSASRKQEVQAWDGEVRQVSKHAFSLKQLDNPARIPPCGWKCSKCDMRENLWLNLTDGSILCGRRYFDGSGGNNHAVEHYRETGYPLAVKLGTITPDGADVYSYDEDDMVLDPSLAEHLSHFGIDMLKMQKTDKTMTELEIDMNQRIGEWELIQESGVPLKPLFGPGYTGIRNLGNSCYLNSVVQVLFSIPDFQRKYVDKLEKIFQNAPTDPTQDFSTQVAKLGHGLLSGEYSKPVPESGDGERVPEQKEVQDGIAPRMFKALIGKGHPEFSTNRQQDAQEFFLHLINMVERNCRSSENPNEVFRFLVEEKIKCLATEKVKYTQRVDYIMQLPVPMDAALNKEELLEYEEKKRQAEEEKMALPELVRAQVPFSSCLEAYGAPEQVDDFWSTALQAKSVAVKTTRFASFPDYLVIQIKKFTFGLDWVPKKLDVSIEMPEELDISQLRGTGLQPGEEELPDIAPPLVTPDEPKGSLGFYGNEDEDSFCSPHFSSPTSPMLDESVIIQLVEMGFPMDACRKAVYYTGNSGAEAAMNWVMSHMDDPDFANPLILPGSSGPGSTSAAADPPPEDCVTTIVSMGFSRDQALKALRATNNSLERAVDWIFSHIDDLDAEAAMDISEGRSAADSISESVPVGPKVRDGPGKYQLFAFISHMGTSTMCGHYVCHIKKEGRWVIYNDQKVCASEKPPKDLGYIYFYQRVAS
UniProt P54252, sequence (P54252 whole entry): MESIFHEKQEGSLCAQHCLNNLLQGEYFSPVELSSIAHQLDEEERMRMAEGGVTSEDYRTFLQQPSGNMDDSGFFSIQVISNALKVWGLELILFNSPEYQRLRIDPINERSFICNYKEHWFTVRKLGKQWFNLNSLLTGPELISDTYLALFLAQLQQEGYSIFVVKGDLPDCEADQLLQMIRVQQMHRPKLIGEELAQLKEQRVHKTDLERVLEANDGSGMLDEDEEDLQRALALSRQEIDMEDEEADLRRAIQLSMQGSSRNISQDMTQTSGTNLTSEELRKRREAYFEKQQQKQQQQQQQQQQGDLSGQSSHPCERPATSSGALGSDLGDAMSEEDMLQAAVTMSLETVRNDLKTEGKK

Row | Target | log2 ratio of Biotin-Ahx-Ub-VS probe labelling
1 | UniProt P51784 | 0.0618 (inactive)
2 | USP12 (UniProt O75317) | -0.429 (inactive)
3 | USP8 (UniProt P40818) | -0.191 (inactive)
4 | UniProt O00487 | 0.252 (inactive)
5 | USP7 (UniProt Q93009) | -0.163 (inactive)
6 | ALG13 (UniProt Q9NP73) | -0.154 (inactive)
7 | UniProt Q70EL2 | -0.267 (inactive)
8 | USP36 (UniProt Q9P275) | -0.292 (inactive)
9 | USP22 (UniProt Q9UPT9) | 0.0772 (inactive)
10 | YOD1 (UniProt Q5VVQ6) | -0.0389 (inactive)
11 | USP16 (UniProt Q9Y5T5) | -0.176 (inactive)
12 | EIF3H (UniProt O15372) | -0.0689 (inactive)
13 | USP4 (UniProt Q13107) | -0.0435 (inactive)
14 | USP19 (UniProt O94966) | -0.227 (inactive)
15 | USP42 (UniProt Q9H9J4) | -0.155 (inactive)
16 | ATXN3 (UniProt P54252) | -0.261 (inactive)
17 | USP5 (UniProt P45974) | -0.165 (inactive)
18 | PSMD7 (UniProt P51665) | -1.2 (inactive)
19 | USP10 (UniProt Q14694) | -0.0318 (inactive)
20 | USP25 (UniProt Q9UHP3) | -0.312 (inactive)

same assay, conditions: compound concentration: 200uM; treatment time: 3 h

Row | Target | log2 ratio of Biotin-Ahx-Ub-VS probe labelling
21 | UniProt P51784 | 0.0228 (inactive)
22 | USP12 (UniProt O75317) | 0.0646 (inactive)
23 | USP8 (UniProt P40818) | -0.0614 (inactive)
24 | UniProt O00487 | 0.0206 (inactive)
25 | USP7 (UniProt Q93009) | -0.0621 (inactive)
26 | ALG13 (UniProt Q9NP73) | 0.381 (inactive)
27 | UniProt Q70EL2 | 0.248 (inactive)
28 | USP36 (UniProt Q9P275) | -0.22 (inactive)
29 | USP22 (UniProt Q9UPT9) | -0.266 (inactive)
30 | YOD1 (UniProt Q5VVQ6) | 0.0083 (inactive)
31 | USP16 (UniProt Q9Y5T5) | -0.253 (inactive)
32 | EIF3H (UniProt O15372) | 0.0852 (inactive)
33 | USP4 (UniProt Q13107) | -0.588 (inactive)
34 | USP19 (UniProt O94966) | -0.0992 (inactive)
35 | USP42 (UniProt Q9H9J4) | -0.0948 (inactive)
36 | ATXN3 (UniProt P54252) | 0.039 (inactive)
37 | USP5 (UniProt P45974) | -0.145 (inactive)
38 | PSMD7 (UniProt P51665) | -0.91 (inactive)
39 | USP10 (UniProt Q14694) | -0.0398 (inactive)
40 | USP25 (UniProt Q9UHP3) | -1.01 (active)
